In all, about 330,000 compounds went through this assay and about 7,700 (2.3%) were called active. A call without a number means that no potency is given here. Not shown: some 26% with an inconclusive outcome. The call rests on the fitted dose curve; in most records, active means well fitted inhibition curve with a large enough effect; inconclusive means small, poorly fitted or top-dose-only effect, or effect the other way; inactive means flat fitted curve, though single readings scatter. Many of the other results were omitted from the sample, so actives are more common in it than they were.

The source of these data is PubChem BioAssay AID504467 (National Center for Advancing Translational Sciences (NCATS), 2011).
Potency means the concentration at half of the fitted maximal effect.

This experiment is described as follows: qHTS screen for small molecules that inhibit ELG1-dependent DNA repair in human embryonic kidney (HEK293T) cells expressing luciferase-tagged ELG1. Further: nearly all actives have a fitted effect of over 55% in size. To be noted: HEK293T ELG1-luciferase reporter, luminescence, 16 h, DNA damage induced by 5-fluorouridine; series mostly up to 46.1 µM. Summed up: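 DMSO vehicle served as the neutral condition. Each well held 2,000 cells given 5-fluorouridine plus compound; after 16 hr at 37 °C/5% CO2, ONE-Glo was added and luciferase measured 30 min later.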
On the technique in general: qHTS replaces the single test concentration by a dilution series.
As for `Cc1ccc(S(=O)(=O)N2CCN(CC(=O)N/N=C/c3cc([N+](=O)[O-])ccc3Cl)CC2)cc1`, the Potency result was “inactive”.
Take `Oc1ccc(/C=N/Nc2nc(-c3ccccc3F)nc3ccccc23)c(O)c1`: the Potency is 14.6 µM (active).
The entry for `O=C(Nc1cc(-c2nc3ncccc3o2)ccc1Cl)c1ccco1` is “inactive”; for `COc1cc(CNCc2ccc3c(c2)OCO3)c([N+](=O)[O-])cc1OC` it is “inactive”.
As for `CCOC(=O)CSc1nc(N2CCOCC2)c2c(c1C#N)CC(C(C)C)OC2` (stereo not drawn), the Potency entry is “inactive”.
The entry for `COc1ccccc1CNC(=O)COn1nnc2ccc(S(=O)(=O)N3CCOCC3)cc21` is “inactive”.
The entry for `Cc1ccccc1CN1CCC(C(=O)Nc2ccc(Oc3cccnc3)cc2)CC1` is “inactive”.
Turning to `O=C(COC(=O)c1ccccc1Cl)NC1CCCCCCC1`, the Potency entry was “inactive”.
The entry for `COc1ccc(N2CCN(C(=O)Cn3cnc4sc(C)c(S(=O)(=O)N5CCOCC5)c4c3=O)CC2)cc1` is “inactive”; for `CSc1ncccc1C(=O)Nc1cccc(S(=O)(=O)N2CCOCC2)c1` it is “inactive”; for `O=C(Nc1ccccc1Cl)Nn1cnnc1` it is “inactive”.
Turning to `Cc1cc(NC(=O)CCN2CCN(Cc3ccccc3)CC2)ccc1Br`, the Potency entry is “inactive”.
The same measure for `COc1cccc(OC)c1C(=O)NC(=S)NCc1ccco1`: “inactive”; for `NC(=O)COC(=O)/C=C/c1ccc2ccccc2n1`: “inactive”.
Regarding `CN(CC(=O)Nc1c(Cl)cccc1Cl)C(=O)CC1OC(=O)c2ccccc21` (stereo not drawn), the Potency entry was “inactive”.
Turning to `CCCN(CC(=O)Nc1ccccc1C)C(=O)c1cc(=O)[nH]c2ccccc12`, the Potency result was “inactive”.
The entry for `CCN1CCN(C2CCCCC2NS(=O)(=O)c2ccc(Cl)cc2)CC1` (stereo not drawn) is “inactive”.
As for `Cc1ccc(S(=O)(=O)Nc2nc(CN3CCOCC3)nc3sc(C)c(C)c23)cc1`, the Potency entry is “inactive”.
As for `COc1ccc(CCN(C)C(=O)C2CCCN(Cc3ccc(OC)c(OC)c3)C2)cc1OC` (stereo not drawn), the Potency result was “inactive”.
The same measure for `CCCc1cc(=O)[nH]c(SCC(=O)Nc2ccc(C(=O)Nc3ccccc3OC)cc2)n1`: “inactive”; for `COc1ccc(CCNC(=O)COC(=O)c2cc(=O)c3ccccc3o2)cc1`: “inactive”; for `CC(=O)NCc1ccc(-c2csc(NC(=O)CCCc3nc4ccccc4c(=O)[nH]3)n2)cc1`: “inactive”.
Take `CC(=O)Nc1nc(C)c(-c2csc(Nc3ccc(S(N)(=O)=O)cc3)n2)s1`: the Potency entry was “inactive”.
Turning to `C/C(=C\c1ccco1)CN1CCC(N2CCC(C(=O)N3CCOCC3)CC2)CC1`, the Potency entry is “inactive”.
The same measure for `COC(=O)c1ccc(CN2CCCC(C(=O)Nc3cccc(-n4cnnn4)c3)C2)cc1` (stereo not drawn): 16.4 µM (active); for `Cc1ccc(S(=O)(=O)N2CCC(C(=O)NCCC3=CCCCC3)CC2)cc1C`: “inactive”.
For `Cc1cc(C)cc(NC(=O)C2CCCN(S(=O)(=O)c3ccc4[nH]c(=O)ccc4c3)C2)c1` (stereo not drawn), the Potency entry is “inactive”.
The entry for `COc1ccc(OCC(=O)Nc2ccc(NC(=O)c3ccco3)c(C)c2)cc1` is “inactive”; for `Nc1nc(-c2sc3nc4c(cc3c2N)CCCC4)nc(N2CCOCC2)n1` it is 6.51 µM (active).
As for `Cc1nc(/N=C(\N)NC(=O)NC2CCCCC2)nc2ccccc12`, the Potency was 9.2 µM (active).
The entry for `Cc1ccc(C)c(N2CCN(C(=O)CCc3nc4ccccc4[nH]3)CC2)c1` is “inactive”; for `O=C(C1CCN(C2CCN(Cc3cccc4c3OCO4)CC2)CC1)N1CCOCC1` it is “inactive”; for `COc1ccccc1CNS(=O)(=O)c1cc(C(=O)NCc2ccccn2)c(Cl)cc1Cl` it is “inactive”.
For `CC(=O)c1ccc(N2CCN(C(=O)c3ccc(Cl)c(S(=O)(=O)NC4CC4)c3)CC2)c(F)c1`, the Potency entry is “inactive”.
Take `CN(CC(=O)Nc1ccc(F)cc1)CC(=O)Nc1ccc(Cl)c(S(=O)(=O)N2CCOCC2)c1`: the Potency is 18.3 µM (active).
The same measure for `C=CCn1c(CSc2nc3ccccc3s2)nnc1SCC(=O)NCc1ccco1`: “inactive”; for `Cc1ccc(-c2cc(C(=O)NC3CCN(Cc4ccccc4)CC3)c3ccccc3n2)cc1`: “inactive”.
As to `CC(=O)Nc1cccc(OCC(=O)/C=C2\N(C)c3ccccc3C2(C)C)c1`, the Potency is 18.3 µM (active).
As to `COc1ccc(C(=O)NC2CC(C)(C)Cc3c2cnn3-c2ccccc2C)o1` (stereo not drawn), the Potency result was “inactive”.
The same measure for `CCCc1ccc(-c2c(C)sc(NC(=O)c3ccnn3C)c2C#N)cc1`: 18.4 µM (active).
On to `O=C(CSc1nc2ccccc2c(=O)[nH]1)Nc1nc(-c2ccc(Br)cc2)cs1`, for which the Potency entry is “inactive”.
For `CCC1(c2ccccc2)NC(=O)N(CC(=O)Nc2ccccc2C(=O)NC2CCCC2)C1=O` (stereo not drawn), the Potency entry is “inactive”.
Turning to `COc1cc(C(=O)OC(C)C(=O)NCC2CCCCC2)cc(NC(=O)c2ccco2)c1OC` (stereo not drawn), the Potency is 11.6 µM (active).
As for `O=C(CC(O)(C(F)(F)F)C(F)(F)F)Nc1ccc(Cl)c(Cl)c1`, the Potency was 4.11 µM (active).
The entry for `CCN(CC)CCN1C(=O)C2C(C(=O)Nc3ccc(Br)cc3)C3C=CC2(O3)C1C(=O)NC1CCCCC1` (stereo not drawn) is “inactive”; for `O=C1C(Cc2ccc(O)cc2)NC(=S)N1Cc1ccccc1` (stereo not drawn) it is “inactive”.
The same measure for `COC(=O)[C@@]12CCCN1[C@H](c1ccc(-c3ccc(F)cc3)c(OC)c1)[C@H]1C(=O)N(C)C(=O)[C@H]12`: “inactive”; for `CC[C@@H]1CCCCc2ccccc2[C@@H](C(=O)C[C@H](O)CC(C)=O)OC1=O`: “inactive”; for `Cc1sc2ncnc(N3CCC(C(=O)Nc4ccc(F)cc4Cl)CC3)c2c1C`: 20.6 µM (active).
The entry for `COC(=O)COc1ccc2oc(=O)cc(C)c2c1` is “inactive”; for `Cc1cc(C)c2nc(N(CCN(C)C)C(=O)/C=C/c3cccs3)sc2c1` it is “inactive”.
As to `COc1cccc2cc(C(=O)NCc3ccc(C)cc3)c(=N)oc12`, the Potency entry is “inactive”.
The same measure for `CC1(C(=O)N/N=C/c2cc3c(cc2Br)OCO3)CC1(Br)Br` (stereo not drawn): “inactive”.
As for `CCCc1cc(=O)oc2cc(OCC(=O)Nc3ccc(CN4CCOCC4)cc3)c(Cl)cc12`, the Potency entry was “inactive”.
The same measure for `CC(C)CN(C(=O)COC(=O)c1ccc(Cl)c(N)c1)c1c(N)n(Cc2ccccc2)c(=O)[nH]c1=O`: “inactive”; for `Cc1ccc(Nc2nc(N)nc(CN3CCN(Cc4ccccc4)CC3)n2)cc1Cl`: “inactive”; for `CC(C)(C)n1ncc2c(=O)n(Cc3c(Cl)cccc3Br)cnc21`: “inactive”.
The same measure for `COc1ccccc1NC(=O)C1CCCN(c2cc(C)nc3ncnn23)C1` (stereo not drawn): “inactive”; for `COc1cccc(CNc2nc(C(F)(F)F)nc3ccccc23)c1`: 13 µM (active); for `CCOc1ccc(C(=O)NCC(=O)N2CCN(c3ccc(C(F)(F)F)cn3)CC2)cc1`: “inactive”.
Take `COc1ccc2oc(=O)cc(-c3cc4ccccc4o3)c2c1`: the Potency result is “inactive”.
For the compound `COc1ccc(-c2c(C)cc3oc(=O)cc(-c4ccccc4)c3c2C)cc1C=O`, the Potency is 25.9 µM (active).
In the case of `CC[C@]1(c2ccccc2OC)C(=O)N(C(=O)OC)N1C(=O)OC`, the Potency result was “inactive”.
On to `Cc1cccc2cc(CN(C(=O)c3cccs3)c3ccccc3)c(=O)[nH]c12`, for which the Potency result is “inactive”.
As for `CCN(CC)c1ccc(/C=N/NC(=O)c2cnccn2)c(O)c1`, the Potency was 1.46 µM (active).
As to `Cc1ccc(C)c(N2CCN(C(=O)Cn3ncn4cccc4c3=O)CC2)c1`, the Potency entry is “inactive”.
Regarding `NS(=O)(=O)c1cccc(NC(=O)CSc2nc3ccccc3n2-c2ccccc2)c1`, the Potency was 9.2 µM (active).
The entry for `O=C(CCc1nc(-c2ccccc2)no1)Nc1cccc(C(=O)NC2CC2)c1` is “inactive”; for `Cc1ccc(/C=C2/SC(=S)N(CCC(=O)NCCCN3CCOCC3)C2=O)cc1` it is “inactive”.
As for `CCOC(=O)C1=C(c2ccc(OC)cc2)C(=O)c2ccccc2C1=O`, the Potency was 2.91 µM (active).
The entry for `NC(=O)c1ccc(Nc2ccc3nonc3c2[N+](=O)[O-])cc1` is “inactive”; for `COc1cc2ccccc2cc1C(=O)N(CCN(C)C)c1nc2c(F)cccc2s1` it is “inactive”.
The entry for `CN(C)C(=O)CCc1ccc2c3c([nH]c2c1)[C@]1(CCc2ccccc2)[C@@H](C(=O)N2CCCCC2)C[C@H](CC(=O)NCCC2=CCCCC2)C(=O)N1CC3` is “inactive”; for `Cc1ccc(S(=O)(=O)NC[C@H]2O[C@@H](n3cnc4c(N)ncnc43)[C@H](O)[C@@H]2O)s1` it is “inactive”; for `CC(=O)c1cccc(OCC(=O)OCC(=O)Nc2cc(S(=O)(=O)N3CCCCC3)ccc2C)c1` it is “inactive”.
With `COc1ccc(OC)c(C(C)NC(=S)Nc2ccc(S(=O)(=O)Nc3ncccn3)cc2)c1` (stereo not drawn), the Potency entry was “inactive”.
The entry for `COc1ccc(-c2c(C)cc3oc(=O)cc(-c4ccccc4)c3c2C)cc1OC` is “inactive”; for `O=C(c1cc2ccccc2o1)N1CCN(S(=O)(=O)c2ccc(Cl)s2)CC1` it is 16.4 µM (active); for `O=C(Nc1cccc(C(=O)NC2CC2)c1)c1ccc(F)c(S(=O)(=O)N2CCOCC2)c1` it is “inactive”.
The entry for `CCc1ccnc(NC(=O)Nc2ccc(OCc3ccccc3)cc2)c1` is “inactive”; for `CCOC(=O)C1CCN(S(=O)(=O)c2c(C)noc2C)CC1` it is “inactive”.
The entry for `COc1ccc(C(=O)CSc2nnc(-c3ccco3)o2)cc1` is “inactive”; for `COc1ccc(NC(=O)CN(C)C(=O)c2cc(-c3ccc(C)o3)nc3ccccc23)cc1` it is 20.6 µM (active).
Take `Cc1ccc(C)c(Cn2nnc3c(=O)[nH]c(C(=O)Nc4ccc(F)cc4)nc32)c1`: the Potency result was “inactive”.
The figure for `CCOC(=O)N1CCN(CC(=O)Nc2cc(C)nn2-c2nc3ccccc3s2)CC1` is 10.3 µM (active).
The entry for `c1ccc2c(c1)OCC(CNc1ncnc3nc[nH]c13)O2` (stereo not drawn) is “inactive”; for `CCn1c(C(O)c2cc(OC)ccc2OC)nc2ccccc21` (stereo not drawn) it is “inactive”; for `CCc1ccc(Nc2n[n+](-c3ccccc3)c(-c3cccc(Cl)c3Cl)s2)cc1` it is “inactive”.
In the case of `CCCCCCC(=O)Nc1nc(C)c(-c2csc(Nc3cc(Cl)ccc3OC)n2)s1`, the Potency result is “inactive”.
The same measure for `Cc1ccc(S(=O)(=O)N(Cc2ccccc2)c2ccccn2)cc1[N+](=O)[O-]`: “inactive”; for `O=C(CSc1ccccc1)Nc1cccc(S(=O)(=O)N2CCCCC2)c1`: “inactive”.
The entry for `COc1ccccc1CNC(=O)[C@@H]1CCCN1C(=O)[C@@H]1Cc2ccccc2CN1C(=O)OC(C)(C)C` is “inactive”.
The same measure for `CCN(CC(=O)Nc1cccc(S(=O)(=O)N2CCCCC2)c1)Cc1ccccc1`: “inactive”.
